# Assay results taken from PubChem BioAssay AID977607 (Broad Institute, 2014).
# Among all 1,500 compounds or so, about 460 (31%) were called active. About 1% were inconclusive and are not listed. Only a sample is shown. Measured potencies and affinities stand elsewhere. Unmarked numbers belong to inactive results.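 Rule for the calls: active = curve reaches 40% activation over neutral controls at an AC40 no higher than the top valid tested concentration; inconclusive = no clear call, values can overlap the other calls; inactive = signal moving opposite to the expected increase, and the rest.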
# Assay: GLuc-reported insulin release enhancers, glucose-stimulated beta cells – cell-based, INS-1E, Gaussia luciferase, luminescence, cherry-pick, set 2, dose response (AID 977607);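 note: 0% = median of the plate neutral control wells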
# Settings: INS-1E GLuc insulin secretion reporter, 2-3 h, active compounds read high
# [1] = at 35 µM, 100% = signal doubled over neutral wells unless noted
smiles,measurement,setting,value
CC/C(O)=C1\C(=O)CC(c2ccccc2)CC1=NC(C)C (configuration not stated),max activation,[1],"-12.6% [at 1.2 µM, 100% = signal doubled over neutral wells]"
CCN(CC)CCn1c(=N)n(CC(O)COc2ccccc2)c2ccccc21 (configuration not stated),max activation,[1],"-13.8% [at 3.8 µM, 100% = signal doubled over neutral wells]"
Cc1ccc(C(CC(=O)O)NC(=O)c2ccc(S(=O)(=O)N3CC(C)OC(C)C3)cc2)cc1 (configuration not stated),max activation,[1],"-15.8% [at 0.42 µM, 100% = signal doubled over neutral wells]"
CCOC1=C2[C@H](c3ccc(C)cc3)N(S(=O)(=O)c3ccc(C)cc3)C[C@H]2n2c(=O)n(-c3ccccc3)c(=O)n2C1,max activation,[1],"-23.2% [at 0.005 µM, 100% = signal doubled over neutral wells]"
CNc1nc(N)c(C(=O)C(C)(C)C)s1,max activation,[1],"27.9% [at 11 µM, 100% = signal doubled over neutral wells]"
CC1(C)Cc2c(c(-c3ccco3)nc3n[nH]c(N)c23)CO1,max activation,[1],"25% [at 0.135 µM, 100% = signal doubled over neutral wells]"
CN=C1c2ccccc2CN1c1cccc(C(=O)OC)c1,max activation,[1],14.7%
O=S(=O)(c1ccc(NCCCO)nc1)N1CCOCC1,max activation,[1],"-14.1% [at 0.015 µM, 100% = signal doubled over neutral wells]"
COC(=O)c1c(C)oc(C)c1S(=O)(=O)Nc1ccc(C(C)C)cc1,max activation,[1],-24.4%
Cc1ccc(-c2cnc3cccnn23)cc1F,max activation,[1],"39% [at 0.015 µM, 100% = signal doubled over neutral wells]"
COC(=O)c1ccc(Oc2ccc(C(F)(F)F)cn2)cc1,max activation,[1],"-19.1% [at 0.135 µM, 100% = signal doubled over neutral wells]"
Cc1nc2c(-c3ccc(F)cc3)cnn2c2c1CCC2,max activation,[1],"-15.5% [at 0.0016 µM, 100% = signal doubled over neutral wells]"
COC(=O)C[C@@H]1C=C[C@H](NC(=O)Cc2ccccn2)[C@@H](CO)O1,max activation,[1],"-17.5% [at 0.015 µM, 100% = signal doubled over neutral wells]"
COCCNC(=O)CCCn1c(=O)c2ccccc2n(Cc2ccccc2C#N)c1=O,max activation,[1],"-20.3% [at 0.015 µM, 100% = signal doubled over neutral wells]"
CCc1c(C(=O)Nc2ccc(C)c(C)c2)[nH]c(C)c1C(C)=O,max activation,[1],"-21.4% [at 11 µM, 100% = signal doubled over neutral wells]"
CCN(c1ccccc1)S(=O)(=O)c1ccc(OC)c(OC)c1,max activation,[1],12.1%
COc1ccc(S(=O)(=O)N2CCC(C(=O)NCc3ccccn3)CC2)cc1OC,max activation,[1],"32.9% [at 3.8 µM, 100% = signal doubled over neutral wells]"
COc1ccc(N2CCN(S(=O)(=O)c3ccc(-c4cc(C)no4)s3)CC2)cc1,max activation,[1],"-17.8% [at 0.135 µM, 100% = signal doubled over neutral wells]"
COc1ccc(CN(C)C(=O)c2cc(-c3ccc(OC)c(OC)c3)nc3ccccc23)c(OC)c1,max activation,[1],-23.5%
COc1ccc(-c2cc(C(=O)N(C)Cc3ccc(OC)c(OC)c3OC)c3ccccc3n2)cc1OC,max activation,[1],"13.2% [at 11 µM, 100% = signal doubled over neutral wells]"
c1cn2cc(-c3ccc(CN4CCOCC4)cc3)ccc2n1,max activation,[1],"-25.5% [at 3.8 µM, 100% = signal doubled over neutral wells]"
O=c1[nH]c2cc(Cl)ccc2n(CCNc2ncc(C(F)(F)F)cc2Cl)c1=O,max activation,[1],"-28.9% [at 3.8 µM, 100% = signal doubled over neutral wells]"
COc1ccc(-c2cc3nc4ccccc4n3c(N)c2C#N)cc1,max activation,[1],"-29% [at 0.135 µM, 100% = signal doubled over neutral wells]"
O=C(O)c1ccc(-c2nc(-c3ccccc3)c(-c3cccs3)[nH]2)cc1,max activation,[1],"6.45% [at 1.2 µM, 100% = signal doubled over neutral wells]"
COc1ccc(-c2ocnc2C(=O)Nc2ccc(N3CCOCC3)cc2N2CCOCC2)cc1OC,max activation,[1],-29.2%
COc1ccc(C2CC(c3ccc(OC)c(OC)c3)=NN2C(=O)c2ccccc2)cc1 (configuration not stated),max activation,[1],"-8.01% [at 0.0016 µM, 100% = signal doubled over neutral wells]"
O=c1c2ccccc2c(-c2ccccc2)nn1-c1ccccn1,max activation,[1],-14.4%
COc1cc2c3nnc(-c4ccccc4)c-3cn(Cc3ccccc3F)c2cc1OC,max activation,[1],"-22.1% [at 0.135 µM, 100% = signal doubled over neutral wells]"
COc1ccc(CNC(=O)C2Cc3c(-c4cccc(F)c4)ccnc3O2)cc1OC (configuration not stated),max activation,[1],"-18.6% [at 0.015 µM, 100% = signal doubled over neutral wells]"
COc1ccccc1Cn1c(=O)oc2ccccc21,max activation,[1],"-27.7% [at 0.005 µM, 100% = signal doubled over neutral wells]"
FC(F)(F)c1ccc(Cl)c(-n2c(Cc3cccs3)n[nH]c2=S)c1,max activation,[1],"-14.3% [at 0.005 µM, 100% = signal doubled over neutral wells]"
COc1ccc(/C=C2/SC(=O)N(NS(=O)(=O)c3ccccc3)C2=S)cc1OC,max activation,[1],"-21.6% [at 0.015 µM, 100% = signal doubled over neutral wells]"
CC1(C)CCCC(C)(C)N1CC(O)COCCOc1ccc(Br)cc1 (configuration not stated),max activation,[1],-12.4%
CCS(=O)(=O)c1nc(S(=O)(=O)c2ccc(C)cc2)c(N2CCC(O)CC2)s1,max activation,[1],"-18.3% [at 0.42 µM, 100% = signal doubled over neutral wells]"
Cc1ccc2c(=O)cc(C(=O)NC3CCS(=O)(=O)C3)oc2c1C (configuration not stated),max activation,[1],"-12.4% [at 0.046 µM, 100% = signal doubled over neutral wells]"
Cc1ccnc(NS(=O)(=O)c2ccc(NC(=O)CCc3ccccc3)cc2)n1,max activation,[1],"33.7% [at 1.2 µM, 100% = signal doubled over neutral wells]"
COc1ccc2oc(C(=O)Nc3nnc(C)s3)c(C)c2c1,max activation,[1],"-20% [at 0.015 µM, 100% = signal doubled over neutral wells]"
CCC(=O)Nc1ccc(C(=O)N/N=C/c2cccnc2)cc1,max activation,[1],"-26.1% [at 3.8 µM, 100% = signal doubled over neutral wells]"
CCc1nc(N)nc(N)c1-c1ccc(Cl)c(N=[N+]=[N-])c1,max activation,"at 0.046 µM, 100% = signal doubled over neutral wells",-14.5%
same,max activation,"at 1.2 µM, 100% = signal doubled over neutral wells",-22.8%
Cc1ccc(-c2csc(NC(=O)CCCc3cccs3)n2)cc1,max activation,[1],"22% [at 0.42 µM, 100% = signal doubled over neutral wells]"
CCCc1nc2n[nH]c(N)c2c2c1COC(C)(C)C2,max activation,[1],19.9%
COc1ccc(CN(C)C(=O)COc2cccc(-n3cnnn3)c2)cc1OC,max activation,[1],25.6%
COc1ccccc1CNS(=O)(=O)c1cc(-c2cc(C)no2)ccc1C(C)C,max activation,[1],-29.2%
COc1ccc(-c2cc(C(=O)N3CCCCCC3)no2)cc1OC,max activation,[1],"-22% [at 3.8 µM, 100% = signal doubled over neutral wells]"
COCCNC(=O)c1ccc(N(C)S(=O)(=O)c2ccc(OC)c(OC)c2)cc1,max activation,[1],"19.5% [at 0.005 µM, 100% = signal doubled over neutral wells]"
C=CCc1cccc(/C=N/NC(=O)CCC(=O)Nc2ccc(C)cc2)c1O,max activation,[1],-34.3%
O=C(N/N=C/c1cc(Cl)ccc1O)c1ccc(Br)cc1,max activation,[1],"-24.4% [at 3.8 µM, 100% = signal doubled over neutral wells]"
Cc1nc2ccccc2c(=O)n1/N=C/c1ccc(N(C)C)cc1,max activation,[1],"-10.6% [at 1.2 µM, 100% = signal doubled over neutral wells]"
CCc1nc2c(OCCC3CCCCC3)cccn2c1N(C)C(=O)c1ccco1,max activation,[1],-35%
Cc1ccccc1CN(C)Cc1cc(=O)oc2c(C)c(C)ccc12,max activation,[1],-33.3%
O=C(c1ccccc1)N(C(=O)c1ccccc1)N1CCCC1,max activation,[1],"28.2% [at 0.046 µM, 100% = signal doubled over neutral wells]"
O=C(O)CCN1c2ccccc2Sc2ccccc21,max activation,[1],"-23% [at 3.8 µM, 100% = signal doubled over neutral wells]"
COc1ccc(/C=N/Nc2ncnc3c2[nH]c2ccccc23)c(OC)c1OC,max activation,[1],"-28.4% [at 0.005 µM, 100% = signal doubled over neutral wells]"
O=C(CCc1ccccc1)NNC(=O)COc1ccccc1Cl,max activation,[1],"22.3% [at 0.42 µM, 100% = signal doubled over neutral wells]"
c1ccc2c(N3CCCCC3)nc(N3CCCC3)nc2c1,max activation,[1],34.7%
O=S(=O)(N1CCOCC1)n1c(Cc2ccccc2)nc2ccccc21,max activation,[1],"-18.5% [at 0.046 µM, 100% = signal doubled over neutral wells]"
